Some compounds were tested as several samples or in several runs, with calls that do not always agree. The source made the active and inactive calls. The calls were made as follows: active = hit-call score of the fitted dose curve at least 0.9, where 1 is the maximum; inactive = score below 0.9.

Here are results for 39 compounds from PubChem BioAssay (EPA / NIEHS).

This assay is described as follows: ATG_Sox_CIS: Attagene CIS-FACTORIAL HepG2 Assay for human SRY-box transcription factor (SOX) (AID 2282960). The settings on record: HepG2 Attagene cis-factorial SOX reporter, mRNA; actives raise or lower the signal. The method, then:
ATG_CIS is a cell-based, multiplexed-readout assay that uses HepG2, a human liver cell line, with measurements taken at 24 hours after chemical dosing in a 24-well plate.ATG_Sox_CIS is one of 52 assay component(s) measured or calculated from the ATG_CIS assay. It is designed to make measurements of mRNA induction, a form of inducible reporter, as detected with fluorescence intensity signals by Reverse transcription polymerase chain reaction (RT-PCR) and Capillary electrophoresis technology.Data from the assay component ATG_Sox_CIS was analyzed into 1 assay endpoint. This assay endpoint, ATG_Sox_CIS, was analyzed with bidirectional fitting relative to DMSO as the negative control and baseline of activity. Using a type of inducible reporter, measures of mRNA for gain or loss-of-signal activity can be used to understand the reporter gene at the transcription factor-level as they relate to the gene SOX1. Furthermore, this assay endpoint can be referred to as a primary readout, because this assay has produced multiple assay endpoints where this one serves a reporter gene function. To generalize the intended target to other relatable targets, this assay endpoint is annotated to the dna binding intended target family, where the subfamily is HMG box protein.
Human liver HepG2 cells are transiently transfected with multiple reporter transcription units (MRTUs) in 6-well plates using FuGene 6 reagent (Roche; 3 ml FuGene/1 mg DNA). The MRTU constructs are regulated by a cis-regulating element (promoter). […] A major difference between the CIS and TRANS system is that in CIS activities of endogenous TFs are measured, whereas the TRANS assay evaluates changes in activities of exogenous, chimeric NR-Gal4 proteins. […] At the end of 24 hour incubation, total RNA was isolated using TriZol reagent (Invitrogen). The isolated RNA is then reverse-transcribed using oligo(dT) primer and Mo-MLV reverse transcriptase (Invitrogen) with DNAse I (Ambion) treatment for 30 min. The one-tenth of the produced cDNA was amplified by PCR using Taq DNA polymerase (Invitrogen) and two reporter sequence-specific primers. The PCR products were fluorescently labeled by primer extension with 6-arboxyfluorescein (6-FAM) 5'-labeled reporter sequence-specific primer (2 min at 95 C, 20 s at 68 C and 10 min at 72 C) and these products were digested with 5U of HpaI (New England Biolabs) for 2h at 37 C. The fragments were purified using Qiaquick PCR columns (Qiagen), analyzed on an ABI 3130xL genetic analyzer (Applied Biosystems) with peak positions identified by using a set of X-rhodamine (ROX)-labeled MapMarker1000 molecular weight standards (BioVentures). The raw capillary electrophoresis data was processed using Attagraph software (Attagene).
Take `OCC(F)(F)C(F)(F)C(F)(F)C(F)F`: the call was inactive.
The same measure, in the same setting: under `CCCCCCS` stands “inactive”.
With `CCCCCC=O`, the compound was called inactive.
Regarding `O=S(=O)(O)c1ccc2ccccc2c1`, the outcome was inactive.
On the same count and under the same terms, in the case of `CCN(Cc1cccc(S(=O)(=O)O)c1)c1ccc(C(=C2C=CC(=[N+](CC)Cc3cccc(S(=O)(=O)O)c3)C=C2)c2ccc(O)cc2S(=O)(=O)[O-])cc1` it was “inactive”.
As usually defined, the AC50 is the concentration at which the activity in the assay is half-maximal. `OCCCC(F)(F)C(F)(F)C(F)(F)C(F)(F)C(F)(F)C(F)(F)C(F)(F)F`: the AC50 is 68.9 µM (active) and the result was inactive.
For the compound `c1ccc(-c2ccccc2-c2ccccc2)cc1`, the result was inactive.
In the case of `CC(C)OC(=O)c1ccccc1C(=O)OC(C)C`, the result was inactive.
As for `O=C(O)C=C(C(F)(F)F)C(F)(F)F`, the result was inactive.
Still for that read-out and setting: in the case of `C=CC(F)(F)C(F)(F)C(F)(F)C(F)(F)C(F)(F)C(F)(F)C(F)(F)C(F)(F)F` it was “inactive”.
Take `NC(=O)C(F)(F)C(F)(F)C(F)(F)C(F)(F)F`: the compound was called inactive.
On to `C=CC(=O)OCC(F)(F)C(F)(F)C(F)(F)C(F)(F)COC(=O)C=C`, for which the AC50 was 56.2 µM (active).
For `O=C(O)C(F)(F)C(F)(F)C(F)(F)C(F)(F)F`, the call was inactive.
Same read-out and setting: under `O=C(O)C(F)(F)C(F)(F)C(F)(F)C(F)(F)C(F)(F)C(F)(F)C(F)(F)C(F)(F)C(F)(F)C(F)(F)C(F)(F)C(F)(F)C(F)(F)F` stands “inactive”; under `O=S(=O)(O)C(F)(F)C(F)(F)C(F)(F)C(F)(F)C(F)(F)C(F)(F)C(F)(F)F`, “inactive”.
Still for that read-out and setting: under `FC(F)(F)C(F)(F)C(F)(F)C(F)(F)CCI` stands “inactive”; under `CCc1c(Br)c(Br)c(Br)c(Br)c1Br`, “inactive”.
Still for that read-out and setting: under `FC1CC(F)(F)C(F)(F)C1(F)F` (stereo not given) stands “inactive”; under `O=P(O)(O)OCCC(F)(F)C(F)(F)C(F)(F)C(F)(F)C(F)(F)C(F)(F)F`, “inactive”.
For `FC(F)(F)C(F)(F)C(F)(F)C(F)(F)C(F)(F)C(F)(F)CC1CO1` (stereo not given), the call was inactive.
Regarding `CCCCCCC(C)OC(=O)CCCCC(=O)OC(C)CCCCCC` (stereo not given), the outcome was inactive.
With `O=C(O)C(F)(F)C(F)(F)C(F)F`, the compound was classed as inactive.
The same measure, in the same setting: in the case of `OCC(F)(F)C(F)(F)C(F)(F)C(F)(F)C(F)(F)C(F)(F)F` it was “inactive”.
On to `CCCCCCOC(=O)c1ccccc1O`, for which the outcome was inactive.
On the same count and under the same terms, under `CC(C)=CCCC(C)CCOC(=O)C(C)C` (stereo not given) stands “inactive”.
As for `O[Si](c1ccccc1)(c1ccccc1)c1ccccc1`, the compound was called inactive.
On to `CCCCCCCOC(=O)c1ccccc1C(=O)OCCCCCCC`, for which the call was inactive.
With `OCC(F)(F)C(F)(F)C(F)(F)F`, the call was inactive.
As for `CCC(=O)OCCc1ccccc1`, the compound was classed as inactive.
On to `C=C(C)C(=O)OCC(F)(F)C(F)(F)C(F)(F)F`, for which the compound was called inactive.
Same read-out and setting: in the case of `Cc1ccc(S(=O)(=O)OCC(F)(F)C(F)(F)C(F)(F)C(F)(F)C(F)(F)C(F)F)cc1` it was “inactive”; in that of `CC(C)c1ccccc1N`, “inactive”.
On the same count and under the same terms, under `O=C(O)C(F)(OC(F)(F)C(F)(OC(F)(F)C(F)(OC(F)(F)C(F)(F)C(F)(F)F)C(F)(F)F)C(F)(F)F)C(F)(F)F` (stereo not given) stands “inactive”.
On to `CC(Cc1ccc(O)c(O)c1)C(C)Cc1ccc(O)c(O)c1` (stereo not given), for which the concentration at half-maximal activity (AC50) is 33.4 µM (active).
Regarding `O=C(O)C(F)(F)C(F)(F)F`, the compound was called inactive.
As to `C=C(C)C(=O)OCCC(F)(F)C(F)(F)C(F)(F)C(F)(F)C(F)(C(F)(F)F)C(F)(F)F`, the result was inactive.
In the case of `FC(F)(F)C(F)(F)C(F)(F)C(F)(F)C(F)(F)C(F)(F)C(F)(F)C(F)(F)F`, the compound was classed as inactive.
Consider `O=C(C=Cc1ccccc1)OCC=Cc1ccccc1`, for which the outcome was inactive.
For the compound `O=C(O)C(F)(F)C(F)(F)C(F)(F)C(F)(F)C(F)(F)C(F)(F)C(F)(F)C(F)(F)C(F)(F)C(F)F`, the call was inactive.
